Assay results from PubChem BioAssay (Tox21).
“And” between values parts separate entries of the source, which are not always exact repeats. Identical values can stand only once. Inconclusive results are not listed. Some structures have more than one record in an assay (separate samples or runs), and their calls can disagree. The source made the active and inactive calls. Calls come from the whole dose curve; as a rule, active = well fitted inhibition curve with a large enough effect in the repeat runs; inconclusive = weak or mixed curves; inactive = no such curve, though single readings can be large or run the other way.

Each compound was assayed against Cytochrome P450 2C19 (Homo sapiens) (UniProt P33261) (assay: Cytochrome P450 Family 2 Subfamily C Member 19 (CYP2C19) small molecule antagonists: luciferase reporter qHTS assay (AID 1671197; note: nearly all actives have a fitted effect of over 65% in size)). Details: P450-Glo CYP2C19 enzyme, luciferin luminescence, 1 h; series mostly up to 115 µM; activity change, negative = inhibition: at the top concentration.
From the text: National Center for Advancing Translational Sciences [NCATS]
U.S. Environmental Protection Agency [EPA]
National Institutes of Environmental Health Sciences [NIEHS]
National Toxicology Program [NTP]
U.S. Food and Drug Administration [FDA]
Cytochrome P450 (CYP) enzymes are membrane-bound hemeproteins that play a key role in metabolism of drugs and xenobiotics. Evaluation of the effect of chemicals on CYP isozymes is useful to minimize the adverse drug reactions and toxicities in drug development process. Tox21 chemicals were tested for their effect on CYP enzyme activities by using P450-Glo (TM) screening systems (Promega Corporation, Madison, WI). These systems provide a luminescent method containing proluciferin substrates and are converted to luciferin products by CYP isozymes. The luciferin products formed are detected with a luciferin detection reagent, and the amount of light produced is proportional to CYP activity. P450-Glo (TM) CYP2C19 screening system (Catalog. No. V9880) was used to detect the compounds that interfere in CYP2C19 activity. The positive control compound used for CYP2C19 assay is ketoconazole (Sigma-Aldrich, St. Louis, MO).
Tox21 Assay Protocol Summary:
Two ul of enzyme-substrate mix was dispensed into medium binding white/solid 1536-well plates (Greiner Bio-One North America Inc., Monroe, NC) using a BioRaptr Flying Reagent Dispenser (FRD, Beckman Coulter, Brea, CA). Compounds dissolved in DMSO and positive control (ketoconazole) were transferred to the assay plates at 23 nl using a Pintool station (Wako, San Diego, CA). The assay plates were incubated at room temperature for 10 min. Then 2 ul of NADPH regeneration solution was added to each well of the assay plates using an FRD and incubated at 37C for 1 h. The reaction was stopped by adding 4 ul of detection reagent using an FRD and after 20 min incubation at room temperature the luminescence signal was measured using a ViewLux plate reader (Perkin Elmer, Shelton, CT). Data were expressed as relative luminescence units.
% is set by controls: 0 for no effect and ±100 for the full control effect; potency is the fitted concentration of half-maximal effect.

Chain of Cytochrome P450 2C19 (Homo sapiens) (P33261 whole entry, looked up): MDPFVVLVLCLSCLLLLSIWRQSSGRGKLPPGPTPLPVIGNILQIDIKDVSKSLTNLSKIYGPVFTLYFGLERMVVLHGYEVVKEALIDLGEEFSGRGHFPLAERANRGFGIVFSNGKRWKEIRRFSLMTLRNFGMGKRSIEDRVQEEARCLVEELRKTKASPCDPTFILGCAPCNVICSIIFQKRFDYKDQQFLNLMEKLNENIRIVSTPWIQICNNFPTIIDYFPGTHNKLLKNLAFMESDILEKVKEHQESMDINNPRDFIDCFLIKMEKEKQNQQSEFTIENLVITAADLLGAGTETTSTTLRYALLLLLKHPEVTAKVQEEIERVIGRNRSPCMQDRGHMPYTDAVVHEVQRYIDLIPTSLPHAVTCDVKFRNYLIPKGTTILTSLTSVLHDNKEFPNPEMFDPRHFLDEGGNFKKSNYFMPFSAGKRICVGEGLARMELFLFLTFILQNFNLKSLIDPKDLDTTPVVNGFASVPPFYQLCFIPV

Question: With Cc1ccc(S(=O)(=O)Oc2ccc(N=Nc3ccc(-c4ccc(N=Nc5c(O)ccc6cc(S(=O)(=O)O)cc(S(=O)(=O)O)c56)c(C)c4)cc3C)cc2)cc1 as the compound, how does the Potency read?
Answer: 28.4 µM (active) and 51.9 µM (active)

Question: C[N+]1([O-])CCOCC1 was tested. Which Potency did it give?
Answer: 39.8 µM (active)

Question: Which “activity change, negative = inhibition” value does the source give for O=C(O)Cn1cnnn1 here?
Answer: -6.06% [at 52.9 µM] (inactive)

Question: For O=Nc1ccc(Nc2ccccc2)cc1, which Potency is on record?
Answer: 5.67 µM (active) and 8.94 µM (active)

Question: With NC(N)=NC(=O)Cc1c(Cl)cccc1Cl as the compound, how does the “activity change, negative = inhibition” value read?
Answer: 13.4% [at 52.9 µM] (inactive)

Question: How did the Potency turn out when C/C=C/c1ccc(OCC)c(O)c1 was run?
Answer: 20 µM (active) and 25.2 µM (active)

Question: For Cc1cc(C(C)(C)C)c(O)c(C(C)(C)C)c1, which Potency is on record?
Answer: inactive

Question: Which Potency does the source give for CC(C)(C)c1ccc(O)c(C(C)(C)C)c1 here?
Answer: 9.99 µM (active) and 17.8 µM (active)

Question: Which Potency does the source give for CC(=O)O[C@]1(C(C)=O)CC[C@H]2[C@@H]3C[C@H](C)C4=CC(=O)CC[C@]4(C)[C@H]3CC[C@@]21C here?
Answer: 15.9 µM (active)

Question: For CC(C)(C)c1ccccc1, which “activity change, negative = inhibition” value is on record?
Answer: -4.35% (inactive)

Question: Which “activity change, negative = inhibition” value does the source give for CCOC(=O)C(C)C(C)=O (stereo not given) here?
Answer: -6.77% (inactive)

Question: Which “activity change, negative = inhibition” value does the source give for O=C1NCC2(CCN(CCc3ccccc3)CC2)O1 here?
Answer: 20.6% [at 52.9 µM] (inactive)

Question: With O=C1Nc2ccccc2C1(c1ccc(O)cc1)c1ccc(O)cc1 as the compound, how does the Potency read?
Answer: 17.8 µM (active) and 9.77 µM (active)

Question: How did the Potency turn out when Cc1cc(OCCOCC[N+](C)(C)Cc2ccccc2)ccc1C(C)(C)CC(C)(C)C was run?
Answer: 39.7 µM (active)

Question: How did the Potency turn out when COC(=O)/C=C/c1ccccc1 was run?
Answer: inactive

Question: For NC(Cc1ccc(Cl)cc1)C(=O)O (stereo not given), which activity change, negative = inhibition is on record?
Answer: 18.5% [at 0.435 µM] (inactive)

Question: Which “activity change, negative = inhibition” value does the source give for CCCNC(C)C(=O)Nc1ccccc1C (stereo not given) here?
Answer: 5.34% [at 52.9 µM] (inactive)

Question: Nc1ccc(O)cc1 was tested. Which Potency did it give?
Answer: 20.8 µM (active) and 34.7 µM (active)

Question: CC(COc1ccccc1)N(CCCl)Cc1ccccc1 (stereo not given) was tested. Which Potency did it give?
Answer: 2.27 µM (active) and 2.24 µM (active) and 3.47 µM (active)

Question: CCC(C)(Oc1ccc(C2(c3ccc(OC(C)(CC)C(=O)O)cc3)CCCCC2)cc1)C(=O)O (stereo not given) was tested. Which “activity change, negative = inhibition” value did it give?
Answer: 12.6% [at 52.9 µM] (inactive)

Question: For C=C(C)C(=O)O, which Potency is on record?
Answer: inactive

Question: With C=C(C)C1CC=C(C)C(OC(C)=O)C1 (stereo not given) as the compound, how does the Potency read?
Answer: inactive

Question: How did the Potency turn out when O=C(Nc1ccccc1SSc1ccccc1NC(=O)c1ccccc1)c1ccccc1 was run?
Answer: 3.19 µM (active) and 2.52 µM (active)

Question: How did the Potency turn out when O=C(Cl)c1cccc(C(=O)Cl)c1 was run?
Answer: 79.6 µM (active) and inactive

Question: CC(N)=O was tested. Which “activity change, negative = inhibition” value did it give?
Answer: 5.41% [at 300 µM] (inactive)

Question: How did the “activity change, negative = inhibition” value turn out when CC(C)(C)NCC(O)COc1ccccc1OCC1CCCO1 (stereo not given) was run?
Answer: -61% [at 52.9 µM] (inactive)

Question: For CC(=O)Nc1ccc(C(=O)CCl)cc1, which Potency is on record?
Answer: inactive and 79.6 µM (active)

Question: With NC(=Nc1ccccc1)Nc1ccccc1 as the compound, how does the Potency read?
Answer: 39.9 µM (active) and inactive

Question: How did the Potency turn out when CCc1cc(C(C)(C)C)c(O)c(C(C)(C)C)c1 was run?
Answer: 71.7 µM (active) and inactive

Question: For Cc1cccc2n[nH]nc12, which Potency is on record?
Answer: inactive

Question: O=C1OC2(c3ccc(O)cc3Oc3cc(O)ccc32)c2ccccc21 was tested. Which Potency did it give?
Answer: 20 µM (active) and 4.9 µM (active)

Question: CN1C(=O)c2ccc([N+](=O)[O-])cc2C1=O was tested. Which Potency did it give?
Answer: 70.9 µM (active)

Question: Which Potency does the source give for NC(N)=Nc1nc(CSCC/C(N)=N/S(N)(=O)=O)cs1 here?
Answer: inactive

Question: Which Potency does the source give for NNCCc1ccccc1 here?
Answer: 6.35 µM (active) and 13.8 µM (active)

Question: Which Potency does the source give for Nc1ccc2cc3ccccc3cc2c1 here?
Answer: 72.3 µM (active) and 35.6 µM (active)

Question: With Nc1nc2ccccc2[nH]1 as the compound, how does the Potency read?
Answer: inactive

Question: Cc1cc(C2(c3cc(C)c(O)cc3C)OS(=O)(=O)c3ccccc32)c(C)cc1O was tested. Which Potency did it give?
Answer: 7.97 µM (active) and 17.8 µM (active)

Question: CC(=O)CC(C)=O was tested. Which “activity change, negative = inhibition” value did it give?
Answer: 12% (inactive)

Question: C=CS(=O)(=O)O was tested. Which “activity change, negative = inhibition” value did it give?
Answer: -21.4% (inactive)

Question: With COc1ccc(CCN(C)CCCC(C#N)(c2ccc(OC)c(OC)c2)C(C)C)cc1OC (stereo not given) as the compound, how does the Potency read?
Answer: inactive
